Each structure is given as a SMILES string. Among all 38,000 compounds or so, about 1,200 (3.2%) showed an effect of 50% or more. The median lay at about -58%. The full list was thinned out, with strong results kept by preference.

The subject of the test is Plasmodium falciparum. Nature of the test: Calibr Malaria Delayed Death Assay SOP. The conditions noted are these: concentration 4.99e-06 (unit not given; other assays of the set use mol/L). Set-up: scale not given: in the data most compounds retested in dose-response had high values. Format: functional, organism-based.
`CCCn1ncc(-c2ccnc(NC3CCSC3)n2)c1C` (stereo unspecified): the “Percent Effect” value is -9.069%. In the case of `Cc1cccc(C(C)C)c1NC(=O)NCCN(C(C)C)C(C)C`, the “Percent Effect” value is 37.4%. Regarding `Clc1ccccc1C1(c2ccnc(-c3ccncc3)n2)CCNCC1`, the “Percent Effect” value came out at 82.92%.

`CC(C)(C)c1nc(CNC2CCCN(c3cccnn3)C2)no1` (stereo unspecified): the “Percent Effect” value turned out to be 82.54%. As for `CCc1cc(N2C[C@H](C3CC3)[C@@H](N)C2)nc(N2CCCC2)n1`, the “Percent Effect” value is recorded as 69.94%.

`O=C(C1CCCCC1)N1CCC2(CCCN2CC2CC2)CC1.O=C(O)C(F)(F)F`: the “Percent Effect” value is -22.84%. As to `CC(C)C(=O)N1CCCC2(CCCN2CC2CCCC2)C1.O=C(O)C(F)(F)F` (stereo unspecified), the “Percent Effect” value was 59.96%. In the case of `CN1CCO[C@@H]2CN(S(=O)(=O)c3ccccc3)CC[C@@H]2C1.O=C(O)C(F)(F)F`, the “Percent Effect” value is 31.75%. In the case of `CCCc1n[nH]c(C2CN(C(=O)CCn3ccccc3=O)CCO2)n1` (stereo unspecified) it was -67.64%; in that of `CCc1nn(C)c(Cl)c1CN1CCCC2(CC1)CN(C)C(=O)O2` (stereo unspecified), -46.66%; in that of `O=C(NCCN1CCOC1=O)c1cnc(-c2cccnc2)nc1`, -89.05%. For the compound `Cc1nnc(C(C)NCC2(c3ccc(Cl)cc3)CCCC2)o1` (stereo unspecified), the “Percent Effect” value is -5.972%. Take `CN1CCN(C(=O)c2cc3sccc3n2Cc2ccccc2F)CC1`: the “Percent Effect” value was 29.89%. For `c1cc(CN2CCCC2)ccc1CNc1cncc2nnnn12`, the “Percent Effect” value is -34.44%. For the compound `NC(=O)C1CN(c2ccc3cc(Br)ccc3n2)CCO1` (stereo unspecified), the “Percent Effect” value is given as -657.4%. With `O=C(Nc1nccs1)C1CCCN1Cc1ccccn1` (stereo unspecified), the “Percent Effect” value came to 93.51%. For `c1ccc2c(c1)nnn2CCCNC1CCOC2(CCOCC2)C1` (stereo unspecified), the “Percent Effect” value was -5.834%. Turning to `COc1ccc(NC(=O)c2nc(C)sc2C)cn1`, the “Percent Effect” value is given as -37.98%. Consider `CC(C)N(CC1CCCN(CC(N)=O)C1)C(=O)OC(C)(C)C` (stereo unspecified), for which the “Percent Effect” value is -15.39%.

Turning to `CCNC(=O)[C@@H]1C[C@@H](NC(=O)c2cnc[nH]c2=O)CN1Cc1ccsc1`, the “Percent Effect” value is on record as -128.1%. In the case of `COCCN1CCCC(c2nccnc2Nc2nc(C)cs2)C1` (stereo unspecified), the “Percent Effect” value is listed as -10.08%. On to `CC1CCN(C(=O)C2CCN(c3ccc(Cl)cc3C#N)CC2)CC1`, for which the “Percent Effect” value was found to be 59.54%. Regarding `Cn1cc(CNCCC(=O)NCc2ccccc2)c(-c2cccnc2)n1`, the “Percent Effect” value is recorded as -26.7%.

With `Cc1nc2ccccc2n1Cc1cc(C(=O)N(C)C2CCOC2)n[nH]1` (stereo unspecified), the “Percent Effect” value was -89.66%. In the case of `CCn1nc2c(cc1=O)CN(c1ncnc3sccc13)CC2` it was 2.158%; in that of `Cn1ccnc1CN1CCC(F)(F)C2(CCN(c3cccnc3)C2)C1.O=C(O)C(F)(F)F.O=C(O)C(F)(F)F` (stereo unspecified), 58.45%. `COCCN(C)C[C@@H]1CN(C(=O)C(C)(C)c2ccccc2)C[C@@H]1CO`: the “Percent Effect” value was determined as 29.59%. `COc1cc(OC)cc(-c2noc(C(N)CCSC)n2)c1` (stereo unspecified): the “Percent Effect” value was -32.31%. For the compound `Fc1ccc(OCc2nnc([C@H]3CCN(Cc4ccccn4)C3)o2)cc1`, the “Percent Effect” value is -10.02%.

With `Fc1cccc(C(NCc2ncc[nH]2)c2ccccc2)c1` (stereo unspecified), the “Percent Effect” value was found to be 67.9%. On to `Cc1cnn(CCCNC(=O)NCCS(=O)(=O)Nc2ccccc2)c1`, for which the “Percent Effect” value amounted to -111.9%. With `COc1c[nH]c(C(=O)Nc2nc(C)cs2)cc1=O` the figure was -242.4%; with `Cc1cc2nc(-c3cn(C4CCNCC4)nn3)[nH]c2cc1C`, 87.17%. Regarding `CC(O)CN1CCC(CN(C)CC(=O)NC(C)C)CC1` (stereo unspecified), the “Percent Effect” value is on record as -132.6%. Take `CCc1nc(CN(C)C(=O)c2ccc(OCCCOC)nc2)cs1`: the “Percent Effect” value was -70.62%. Consider `CCOC(=O)[C@H]1[C@@H](O)C(=O)N(C)C12CCN(S(=O)(=O)CC)CC2`, for which the “Percent Effect” value is -82.82%.

In the case of `OCCN1CCN(Cc2coc(-c3cccc(F)c3)n2)CC1`, the “Percent Effect” value is listed as -200.4%. For `O=C(O)C(F)(F)F.O=c1cccnn1CC1CN(CC2CCCC2)Cc2nccn2C1` (stereo unspecified), the “Percent Effect” value is on record as -25.12%. Turning to `Cc1nc(CN2CCC3(C2)CN(Cc2ccco2)C3)cs1`, the “Percent Effect” value was 1.617%.

Turning to `CN(Cc1ccccc1)c1ncccc1CNC(=O)c1ccnn1C`, the “Percent Effect” value turned out to be -17.51%.

As for `CC(Cn1cccn1)NCc1nc(-c2cccs2)no1` (stereo unspecified), the “Percent Effect” value was -237.8%. On to `Cn1c(N2CCOCC2)nc2cc(C(=O)N3CC(O)CO3)ccc21` (stereo unspecified), for which the “Percent Effect” value is listed as -166.7%. Take `CC(C)c1nnc(CN2CC(n3cccn3)Cc3ccccc32)o1` (stereo unspecified): the “Percent Effect” value was -227.8%. With `CC(NC1CCCC1)c1ccccc1-n1cccn1` (stereo unspecified), the “Percent Effect” value is given as 80.66%. On to `O=C1N(Cc2cccc(F)c2F)CCCC1(O)CNC1CCCC1` (stereo unspecified), for which the “Percent Effect” value was 59.35%. As for `Cc1csc(C2CCCCN2C(=O)COCc2nc(C)no2)n1` (stereo unspecified), the “Percent Effect” value was -74.6%. With `Cc1ccc(-c2ccc(C3CNCCO3)nc2)cc1.Cl` (stereo unspecified) the figure was 82.68%.

As for `COC(=O)N1CCC(NC(=O)N2CCCC2c2ccsc2)CC1` (stereo unspecified), the “Percent Effect” value is listed as -44.77%. For `CC(C)N(C)Cc1cn2c(n1)CN(C(=O)c1ccc[nH]1)CC2`, the “Percent Effect” value is recorded as -50.23%. `COc1ccc(CCNC(C)c2ccc3[nH]c(=O)[nH]c3c2)cc1OC` (stereo unspecified): the “Percent Effect” value is -75.57%. In the case of `O=C1CCCCCN1Cc1cccc(OC(F)F)c1` it was -103.2%; in that of `CCCS(=O)(=O)N1Cc2nccn2CC(Cn2cncn2)C1` (stereo unspecified), -125.8%. Take `CCCS(=O)(=O)NCCc1ncc(CC)s1`: the “Percent Effect” value is -128.9%. Take `CC(NC(=O)N1CCC1)c1ccc(S(N)(=O)=O)cc1` (stereo unspecified): the “Percent Effect” value was -105.8%. For `Cc1c(-c2cc(C(F)(F)F)nc(N3CCC(N)CC3)n2)cnn1C`, the “Percent Effect” value is reported as 19.65%. For the compound `N#CCCN(C(=O)CN1CCCC1c1ccccc1Cl)c1ccccc1` (stereo unspecified), the “Percent Effect” value is listed as 38.72%. With `C=C(C)CN1CCC(NC(=O)Nc2ccc(F)c(C(N)=O)c2)CC1` the figure was -90.89%. With `CCOC(=O)COc1nc(CC(C)C)c2c(c1C#N)CCC2` the figure was -73.52%; with `Cl.O=C1CC2(CCCNC2)C(=O)N1Cc1ccccc1` (stereo unspecified), -18.54%; with `CCS(=O)(=O)N1CCC2(CN(C(=O)c3cn(C)cn3)C2)C1`, -95.83%.

`Cn1c(CN2CCCCC2)cc(=O)c(O)c1CN1CCCCC1`: the “Percent Effect” value was found to be 81.24%. As for `Cn1cccc1C(=O)N1C[C@@H](OCc2ccncc2)[C@@H]2OCCC[C@@H]21.O=C(O)C(F)(F)F`, the “Percent Effect” value stood at -99.03%.

In the case of `O=S(=O)(c1ccccc1Cl)N1CCC2(CC1)OCCS2`, the “Percent Effect” value came out at -115.5%. Consider `COCCc1noc(CN2CC(Cc3ccccc3)CC2=O)n1` (stereo unspecified), for which the “Percent Effect” value is recorded as -62.6%. Take `CS(=O)(=O)NC1CCN(CCc2ccccc2)CC1`: the “Percent Effect” value was -29.4%. For `Nc1ccc(C(=O)N2C[C@@H]3CC[C@H](C2)N(Cc2ccccc2)C3)cn1`, the “Percent Effect” value is -23.45%.

For the origin of these results see ChEMBL document CHEMBL3988442, “University of Dundee, Small-Polar-MMV Screening Library” (2021).
